In the library only some 8% were active in any assay of this set; here they are far more common.
Cav32 inh = Cav3.2 calcium influx blockers – cell-based, Fluo-4 calcium fluorescence, FDSS, MLSMR library, primary screen; 100,000 tested, 4% active; B-score at 10 µM; Cav3.2-expressing cells; stronger effect = lower value; Voltage-dependent T-type calcium channel subunit alpha-1H (Homo sapiens), O95180; AID 449739, 2010;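 active = single-dose well whose peak fluorescence ratio is a statistical outlier from its plate by either plate-standardised score or position-corrected B-score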
PostGolgi ctrl = growth inhibition of yeast control strain, primary screen, counter-screen for post-Golgi transport modulator project | 98,000 tested, 5% active | efflux-deficient yeast background strain, growth absorbance A615, 16 h | inhibition, % at 10 µM
PostGolgi yeast = phenotypic screen on post-Golgi transport, primary screen. post-Golgi transport phenotypic cell assay. inhibition, % at 10 µM. 98,000 tested, 0.9% active;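 also: yeast cells grown in 1536-well plates; yeast grown about 18 h at 30C before absorbance read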
PTK2B oligo ant = antagonists of Pyk2 self-association, primary screen, Q293 cells, FERM NanoBiT luminescence, HTS | stronger effect = lower value | z-score (the deposit names both 25 µM and 10 µM) | 99,000 tested, 0.83% active | AID 1347419, 2020;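 active = Z-score of -3 or lower, scaled per plate to the spread of control and sample wells; inactive = z-score above -3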;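 also: negative z-score means lost luminescence so less FERM oligomerization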
* = called active by the depositor; nt = no result given. Rule as the data show it, unless noted: active = inhibition above about 30%; inactive = the rest.

SMILES	Cav32 inh	PostGolgi ctrl	PostGolgi yeast	PTK2B oligo ant
CCCCCCCCCC(=O)N/N=C/c1ccc(C)s1	-0.071	33*	8	1.1
Cc1nnc(-c2cccc(Br)c2)c2cn(-c3ccccc3)nc12	0.75	21	94*	-0.9
c1cc(N2CCCC2)ccc1C(c1nnnn1C1CCCCC1)N1CCOCC1 (configuration not stated)	-0.86	5	-7	-0.04
COc1cccc(NC(=O)COc2ccc(S(=O)(=O)NC(C)C)cc2)c1	nt	nt	nt	0.05
Cn1c(SCC(=O)N(C2CCCCC2)C2CCCCC2)nnc1-c1cccs1	-0.25	6	-5	-0.61
Cc1cc(C)c(S(C)(=O)=O)c(Oc2ccc(C(C)(C)C)cc2)n1	nt	0	15	2
O=C(NCCSc1c[nH]c2ccccc12)c1ccc(Br)o1	-5*	18	0	nt
COc1ccc(C2C(C(C)=O)=C(C)N=c3s/c(=C\c4cc(C)n(C)c4C)c(=O)n32)c(OC)c1 (configuration not stated)	-5*	14	2	0.39
O=C(CN1CCN(c2ccc(F)cc2)CC1)N1CCC(Cc2ccccc2)CC1	-0.53	31*	2	0.96
CCc1ccc(N(C(=O)c2csnn2)C(C(=O)NCc2ccccc2)c2ccco2)cc1 (configuration not stated)	-2.7	-1	6	-1.2
Cc1nc(CS(=O)c2ccc(Cl)cc2)cc(NCc2ccc(Cl)cc2Cl)n1 (configuration not stated)	-5.8*	35*	4	0.91
Cc1nc(-c2cccc(S(=O)(=O)N3CC(C)CC(C)C3)c2)cs1 (configuration not stated)	-2.6	17	0	-3*
O=C(NCCNC(=O)c1cc(OCC(F)(F)F)ccc1OCC(F)(F)F)Nc1cccc(C(F)(F)F)c1	-8*	6	-6	-0.22
Cc1noc2ncnc(Oc3ccc4ccccc4c3)c12	nt	31*	-8	0.89
COc1ccc(Cl)cc1NC(=O)C12CCC(C)(C(=O)O1)C2(C)C (configuration not stated)	-0.14	13	1	-1.1
COC(=O)C1=C(N)Oc2cc(C)n(CC3CCCO3)c(=O)c2C1c1ccccc1 (configuration not stated)	-0.15	22	2	-0.35
Cc1ccc(CNC(=O)C2(c3cccs3)CCOCC2)cc1	nt	nt	nt	-0.17
Cc1cc(Cl)c(S(=O)(=O)Nc2ccc3c(c2)OCO3)cc1OCC(N)=O	0.15	14	8	-1.6
Fc1ccc(-n2nnnc2-c2cnc(-c3cccs3)nc2C(F)(F)F)cc1	-3.3	46*	1	-3.7*
N=c1c2c(-c3ccccc3)c(-c3ccccc3)n(Cc3ccco3)c2ncn1CCN1CCOCC1	-11*	23	52*	-0.64
Clc1ccsc1-c1csc(-c2cccnc2)n1	0.36	85*	81*	-0.86
Cc1c(Cl)cccc1NC(=O)CCC(=O)NNC(=O)c1ccccc1Cl	1	-8	16	0.28
Cc1ccc(N2CCN(S(=O)(=O)N3CCCCCC3)CC2)cc1Cl	-1.5	0	31*	-0.87
CCN(CC)S(=O)(=O)c1cc([N+](=O)[O-])ccc1NNC(=O)Nc1ccccc1OC	-9.1*	10	-2	-0.83
Cc1ccc(C(=O)Cn2nnc3c(sc4nc5c(c(-c6ccccc6)c43)CCC5)c2=O)cc1	-1.7	-3	0	2
SMILES	Cav32 inh	PostGolgi ctrl	PostGolgi yeast	PTK2B oligo ant
CCc1ccc(NC(=O)CSC2=C(C#N)C(c3ccco3)C3=C(CCCC3=O)N2)cc1 (configuration not stated)	-3.3	5	0	-1.8
O=C(Cc1ccc(S(=O)(=O)N2CCCC2)s1)Nc1nc2c(s1)CCCC2	-3.8*	11	-2	0.6
O=C(NCC1(c2ccccc2)CCCC1)C1(c2ccccc2)CCCC1	-6.6*	nt	nt	-0.31
COc1ccc(-c2nc(CSCC(=O)NC3CCCc4ccccc43)c(C)o2)cc1 (configuration not stated)	-8.2*	11	11	0.3
O=C1/C(=C/c2cccs2)N=C(c2cccs2)N1Nc1ccccc1	-1.5	22	-1	-2.2
Clc1ccc(-c2nnc(-c3ccco3)o2)cc1	-4.5*	1	-1	-0.11
Cc1ccc2c(c1)NC(=O)C(N1CCOCC1)(C(F)(F)F)O2 (configuration not stated)	0.021	1	-20	0.74
CCOc1ccc2nc(N/C(N)=N/C(=S)Nc3cccc(C)c3)nc(C)c2c1	-5.5*	19	1	0.49
CCOc1ccccc1N(CC(=O)NC1CCCC1)C(=O)CCCC(=O)Nc1ccccn1	-3.5	17	0	0.11
CC1=C(C(=O)OCc2ccc3c(c2)OCO3)C(c2ccc(Cl)cc2)NC(=O)N1 (configuration not stated)	-0.61	nt	nt	-3.2*
Cc1csc(NC(=O)Cc2c[nH]c3ccccc23)n1	-4.1*	7	-5	-1.3
CC(C)(C)c1cc(NC(=O)c2cc(F)c(F)c(F)c2F)no1	0.28	0	-7	-0.41

Assay outcomes deposited in PubChem BioAssay by several laboratories.
